From PubChem BioAssay
Keap1 Nrf2 FP = inhibitors of human Keap1-Nrf2 protein-protein interaction; Q14145; Keap1 Kelch-Nrf2 peptide fluorescence polarization, 1536-well; inhibition, % at 9.4 µM; hit rate 0.15% among 340,000; AID 504523; in the data active = inhibition above about 12%;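 also: human Keap1 Kelch domain with fluorescein labeled Nrf2 9mer peptide probe; 0% = neutral control wells and 100% = peptide positive control; higher means more block of Keap1 binding to Nrf2 peptide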
Cardiac RTF inh = cardiac RTF calcium desensitization; hit rate 0.12% among 340,000; P19429+P45379; inhibition, % at 7.15 µM; IANBD-labeled cardiac RTF, Ca2+ fluorescence;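 active = inhibition above the mean inhibition of all tested compounds plus 3 SD, cut at about 17% in these data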;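 also: assay run at fixed EC70 calcium of 1.6 mM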
LANA DNA inh = blocks KSHV LANA C-terminal domain binding to DNA. inhibition, % at 9 µM. MBP-C-LANA/FAM-LBS DNA binding, fluorescence polarization. hit rate 0.078% among 340,000;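 active = highest replicate inhibition at or above 60% at 9 µM, even if other replicates fall short; inactive = all replicates below 60% inhibition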;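 also: 0% = neutral control wells and 100% = 4 µM acridine orange control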
LANA-H2A inh = blocks KSHV LANA binding to histone H2A/H2B | cell-free LANA-H2A/H2B peptide, fluorescence polarization | hit rate 0.6% among 320,000 | inhibition, % (no concentration beside the values) | AID 2629 | Q9QR71; in the data active = inhibition mostly above about 10%, no sharp cut-off; inactive = mostly below about 6.7%
cardiac RTF act = cardiac RTF calcium sensitization. hit rate 0.24% among 340,000. IANBD-labeled TnC RTF fluorescence at EC20 calcium; 0% EC20 calcium, 100% full calcium. activation, % at 7.2 µM. AID 493008. P19429+P45379;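 active = activation above the mean over all tested compounds plus 3 SD, cut at about 30% in these data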;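 also: rise in fluorescence read as greater calcium sensitivity of cardiac thin filaments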
RTF Ca inh conf = confirmation of inhibitors of cardiac thin filament calcium sensitivity; shares compounds with Cardiac RTF inh; reconstituted cardiac thin filaments, calcium sensitivity fluorescence; inhibition, % at 7.15 µM; hit rate 8% among 360; AID 504635; in the data active = inhibition above about 18%
Numbers without * were called inactive; · = no result given; ! = not active in a repeat. A selection: hits, their analogues and other compounds. The true share with any hit is near 0.99%.

SMILES	Keap1 Nrf2 FP	Cardiac RTF inh	LANA DNA inh	LANA-H2A inh	cardiac RTF act	RTF Ca inh conf
O=C(C1CC(=O)N(c2ccc(Cl)cc2)C1)N1CCN(Cc2ccc3c(c2)OCO3)CC1 (stereo unspecified)	3	-15	1	0	7	·
Cc1ccc(C)c(NC(=O)CN(C)C(=O)CSC(C)C(=O)Nc2cc(C)on2)c1 (stereo unspecified)	-4	19*	2	-5	-6	-1
COCCCn1c(=NC(C)=O)c(C#N)cc2c(=O)n3cccc(C)c3nc21	·	·	·	-6	·	·
Cc1cc(C(=O)OC2CCOC2=O)c2ccccc2n1 (stereo unspecified)	-4	19*	0	-4	6	-4
Cc1ccc(NC(=O)CSc2nnc3n2CCCCC3)cc1	1	22*	-1	0	3	-6
Cc1nnc(SCC(=O)NCCN2C(=O)CSC2=O)n1-c1ccccc1	1	23*	0	-2	-5	-1
COc1ccc(-c2cc(-c3ccc(OC)cc3)[nH]n2)cc1	-4	17*	0	-1	4	1
O=C(Nc1ccccc1OC(F)F)c1ccc(-n2cncn2)c([N+](=O)[O-])c1	-4	87*	1	5	5	-5
CCCOC(=O)c1ccc(NC(=O)c2c(Cl)ccc(Cl)c2OC)cc1	3	21*	2	-5	-6	-2
O=S(=O)(c1ccc2ncn(O)c2c1)N1CCOCC1	-1	22*	1	4	-2	-9
O=C(COC(=O)Cc1ccsc1)NNC(=O)c1ccccc1	-1	1	0	-14	4	·
CCc1oc2ccccc2c1C(=O)c1cc(Br)c(O)c(Br)c1	-2	18*	9	22*!	-12	1
CC1=Nc2ccccc2/C1=C\c1nc(-c2ccccc2)oc1O	4	-30	2	-2	7	·
O=C(N/N=C/c1ccc(F)cc1)c1cc(-c2ccco2)nc2ccccc12	1	19*	0	-1	-16	3
CC(Oc1ccccc1)c1ccnc2nc(/N=C/N(C)C)nn12 (stereo unspecified)	2	-5	0	0	-3	·
COc1cccc(-n2c(C)c3c(OC)cccc(=O)c3c2C)c1	0	25*	-1	6	1	-5
CCOc1cc(/C=N/NC(=O)c2ccc(-c3csc(Nc4ccc(C)cc4)n3)cc2)ccc1OCC(=O)O	0	·	2	·	·	·
O=C(CCNC(=O)c1ccccc1Cl)Nc1cc(C(F)(F)F)ccc1Cl	-3	-10	0	5	-1	·
O=C1N[C@@H](Cc2ccccc2)C(=O)N2CCCC12 (stereo partly specified)	0	0	-2	·	-3	·
O=C(Nc1ccc(S(=O)(=O)N2CCCCC2)cc1)c1cccnc1Cl	-6	-10	-2	-2	-6	·
COC(=O)c1ccccc1NC(=O)NCc1ccccc1	1	-12	-1	-10	1	·
C=C1c2cccc(O)c2C(=O)C2C(=O)[C@]3(O)C(=O)C(C(N)=O)C(=O)[C@@H](N(C)C)[C@@H]3[C@@H](O)[C@H]12 (stereo partly specified)	12*	61*	126*	·	-28	11
Fc1ccc(CNCCC(Cc2ccccc2)c2ccco2)cc1 (stereo unspecified)	-2	-5	0	4	1	·
COCCn1c(N)c(N(Cc2ccccc2)C(=O)COc2ccccc2F)c(=O)[nH]c1=O	-5	19*	3	-1	-6	-5
COC(=O)C1CCN(C(=O)c2cc(OC)c(OC)c(OC)c2)CC1	-1	-16	0	-2	5	·
SMILES	Keap1 Nrf2 FP	Cardiac RTF inh	LANA DNA inh	LANA-H2A inh	cardiac RTF act	RTF Ca inh conf
O=C(C1CC1)N1CCc2cc(Br)cc(S(=O)(=O)NCc3ccco3)c21	-13	17*	2	3	-5	-4
Cc1nn(-c2cccc(C(F)(F)F)c2)c(Cl)c1/C=N/Nc1cccc(C(=O)O)c1	0	21*	1	8	4	-1
CSC(=NCc1ccc(F)cc1)NS(=O)(=O)c1cccs1	5	17*	-3	0	-1	0
CC[n+]1ccccc1/C=C1\Sc2ccc(C)cc2N1C	-4	-7	-4	-70	-2	·
O=C(Nc1ccc2oc(-c3ccncc3)nc2c1)c1ccc(Br)o1	-3	4	1	-4	4	·
Cc1cccc(CS(=O)(=O)Cc2ccc(C(=O)NCCc3ccccc3)o2)c1	0	-4	-1	-7	-6	·
O=C(O)COc1ccc(/C=N/NC(=O)c2ccc(-c3csc(Nc4ccc(Cl)cc4)n3)cc2)cc1	-3	34*	0	·	-22	18*
